D1 antag – blocks dopamine activation of the human D1 receptor. HEK293 TREx D1 cells, calcium flux, dopamine EC80; hits give low values. P21728. activity change, negative = inhibition, % at 10 µM. actives 3.2% (n = 360,000); in the data active = activity change below about -30%; also: % is scaled to controls: 0 for no effect and ±100 for the full control effect
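Compound effects on dopamine-evoked calcium signalling were measured in tetracycline-induced HEK293 Trex D1 cells. Dopamine at EC80 followed a 180 s compound pre-read, and fluorescence was tracked kinetically for 180 s more.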
D3 ag – D3 dopamine receptor (human) agonism; P35462; D3R DiscoveRx beta-arrestin cells, luminescence, 90 min; max activation, %; actives 0.58% (n = 410,000); in the data active = max activation above about 30%; also: 0% is about no effect
Target sequence (P35462 whole entry, looked up): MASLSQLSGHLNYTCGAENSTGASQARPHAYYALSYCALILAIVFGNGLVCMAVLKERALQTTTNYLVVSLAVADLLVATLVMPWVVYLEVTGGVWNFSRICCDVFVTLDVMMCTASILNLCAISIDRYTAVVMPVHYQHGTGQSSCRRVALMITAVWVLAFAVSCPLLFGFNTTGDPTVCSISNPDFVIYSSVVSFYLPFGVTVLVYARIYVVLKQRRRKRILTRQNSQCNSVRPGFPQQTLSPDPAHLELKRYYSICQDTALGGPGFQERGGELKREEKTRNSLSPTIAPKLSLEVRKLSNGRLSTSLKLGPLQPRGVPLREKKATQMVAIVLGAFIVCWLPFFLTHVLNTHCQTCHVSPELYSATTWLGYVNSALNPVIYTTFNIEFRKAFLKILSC
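Agonist mode: compounds and dopamine controls were applied to plated cells for 90 min at 37 degrees C after an overnight attachment at 1500 cells/well. Luminescent read-out followed 30 - 60 minutes at room temperature with DiscoveRx detection reagent.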
D3 antag – antagonists of human D3 dopamine receptor; D3R cells, DiscoveRx beta-arrestin luminescence, antagonist mode; hits give low values; max response, negative = inhibition, %; P35462; actives 2.5% (n = 360,000); in the data active = max response below about -50%; inconclusive = no clear call, values can overlap the other calls; also: % is scaled to controls: 0 for no effect and ±100 for the full control effect
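Cells plated overnight at 1500 cells/well, then exposed to library compounds with dopamine controls for 90 minutes at 37 degrees C. DiscoveRx reagent added for 30–60 minutes at room temperature; luminescence read, quantitative HTS format.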
D1 PAM – potentiators of human D1 dopamine receptor; P21728; HEK293 TREx D1 cells, calcium flux, dopamine EC20 potentiation; potentiation, % at 10 µM; actives 0.036% (n = 360,000); AID 504651; in the data active = potentiation above about 30%; also: 0% is about no effect
D1 agonist – agonists of human D1 dopamine receptor | P21728 | activation, % at 2 µM | actives 1% (n = 360,000) | HEK293 T-REx D1 cells, calcium flux, agonist mode | AID 504660; in the data active = activation above about 30%; also: 0% is about no effect
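Tetracycline-induced HEK293 TREx D1 cells, force-coupled to calcium signalling, were dye-loaded with a no-wash calcium kit. Compound was pin-added after a 10 s baseline. Fluorescence was read kinetically at 1 cycle/s for 180 s, with calcium rises flagged as agonism.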
* = called active by the depositor; ? = inconclusive; · = no result given. In the library only some 6% were active in any assay of this set; here they are far more common.

SMILES	D1 antag	D3 ag	D3 antag	D1 PAM	D1 agonist
CN(C)c1ccc(-c2ccnc3c2CC(C)(C(=O)Nc2cccc(C(F)(F)F)c2)O3)cc1 (configuration not stated)	·	0.4	10.8	·	·
Cc1ccc2nc(SCC(=O)Nc3nonc3N)[nH]c2c1	0.3	-0.6	7.8	-1.6	0.3
O=C(NCC(=O)N1CCN(C/C=C/c2ccccc2)CC1)c1ccc(Br)cc1	·	-7.2	-11.7	·	·
COc1ccc(C(CNC(=O)C(C)(C)Oc2ccc(Cl)cc2)N2CCCCC2)cc1 (configuration not stated)	-1.2	-13.6	-82.6*	-5.3	1.4
Cc1cc(C)c(NC(=O)c2sc3nc(C)cc(C)c3c2NC(=O)c2ccccc2)c(C)c1	4.6	-17.0	·	-0.4	-1.0
CC(C)OP(=O)(c1ccc(N(C)C)cc1)C(Nc1ccccc1)c1ccccc1 (configuration not stated)	-39.9*	3.2	2.3	-16.8	-0.6
Cc1cccc(CS(=O)(=O)c2ncc(Cl)c(C(=O)NCc3ccccc3)n2)c1	-32.5*	-2.8	-82.0*	-6.5	2.1
CCOC(=O)C1=CCN(S(=O)(=O)c2ccc(C)cc2)C1c1cccc(Cl)c1 (configuration not stated)	·	-3.9	-15.2	·	·
Cc1ccc(Nc2c(-c3ccc(C)s3)nc3ncccn23)cc1	4.8	-0.6	·	-3.0	3.4
Cc1nn(C)c(C)c1CN(C(=O)C1CCC(=O)N(C2CCCCCC2)C1)C(C)C (configuration not stated)	0.7	-2.4	-0.1	-0.5	1.4
C=CCN1C(=O)S/C(=C/c2ccc(Sc3nc4ccccc4[nH]3)o2)C1=O	-27.8	50.6*	38.1	-3.1	15.3
C/C(=N\NC(=O)c1cc(Br)ccc1O)c1ccccn1	4.2	3.7	4.0	-0.8	11.9
CC(=O)C1=C(C)NC(SCC(=O)Nc2nccs2)=C(C#N)C1c1ccccc1Cl (configuration not stated)	-8.0	-3.8	2.2	11.6	1.6
Cc1ccc2nc(N(Cc3cccnc3)C(=O)c3ccco3)sc2c1	·	-4.2	·	-2.7	-1.4
COc1ccc(CCNC(=O)COC(=O)c2ccc(C)s2)cc1OC	-33.4*	16.6	6.1	-11.8	6.9
Cn1nccc1C(=O)Nc1sc2c(c1C#N)CCCC2	4.2	0.6	-17.1	-10.9	-0.9
O=C(CN1C(=O)C2C3C=CC(C4CC34)C2C1=O)NCc1ccco1 (configuration not stated)	-6.2	5.9	-12.6	5.6	2.0
CCOc1ccccc1NC(=O)CN1C(=O)CC(c2ccc(OC)c(OC)c2)Sc2ccccc21 (configuration not stated)	-3.3	3.9	·	0.5	2.5
CC1Sc2ccc(S(=O)(=O)N3CCC(C(=O)NCC(C)c4ccccc4)CC3)cc2NC1=O (configuration not stated)	-76.1*	-3.5	6.4	-21.9	2.3
O=C1NC(=S)N/C1=C/c1cccc([N+](=O)[O-])c1O	19.1	-7.6	-74.8*	-0.8	5.8
CN1CCc2c(sc(/N=C/c3cc(Cl)ccc3O)c2C#N)C1	-18.0	20.7	-50.3*	-6.0	3.2
CC(C)Oc1ccc(CCC(=O)NNC(=S)Nc2ccccc2)cc1	-31.5*	-8.0	?	-1.9	8.6
CCOc1cccc(NC(=O)c2sc3nc(-c4ccc(F)cc4)ccc3c2N)c1	0.2	-2.4	·	-6.8	6.0
CN1CCN(C(=O)c2ccccc2N(Cc2ccccc2)S(=O)(=O)c2ccccc2)CC1	6.3	-56.8	-60.4*	-5.2	-1.0
COc1ccc(/C=N/N2C(=O)CSC2=S)cc1Br	0.8	36.5*	21.2	4.0	26.8
SMILES	D1 antag	D3 ag	D3 antag	D1 PAM	D1 agonist
Cc1ccc(F)c(S(=O)(=O)NC(=O)C2(C)CCN2C(=O)Cc2ccc(-c3ccccc3)cc2)c1 (configuration not stated)	·	7.5	-2.8	·	·
CC(=O)c1ccc(S(=O)(=O)NCC(=O)N2CCN(C/C=C/c3ccccc3)CC2)cc1	-19.2	43.3*	-10.8	-1.2	0.2
Fc1ccc2c(c1)Sc1ccc(Cl)cc1CC2N1CCN(CCC2OCCO2)CC1 (configuration not stated)	·	-11.0	-93.3*	·	·
S=C(Nc1ccc2nc(-c3ccccn3)c(-c3ccccn3)nc2c1)N1CCCCC1	-6.1	-0.1	7.1	-2.6	0.9
COc1ccc(-c2cn3c(n2)sc2cc(C(=O)NCc4cccc(F)c4)ccc23)cc1	-8.3	6.5	·	1.8	-0.3
COc1ccc(OC)c(CNS(=O)(=O)c2c(C(=O)N3CCC(C)CC3)c(C)n(C)c2C)c1	-1.4	11.6	·	-0.3	0.5
COc1ccc(-c2cc(=O)[nH]c(=S)[nH]2)cc1	-18.5	6.0	-50.2*	-8.7	2.0
Cc1ccc(Nc2cc(C)c(C#N)c3nc4ccccc4n23)c(C)c1	-37.9*	0.9	·	-8.6	-0.7
C=CCSC(=S)Nc1c(C)n(C)n(-c2ccccc2)c1=O	-1.1	5.1	-1.8	1.9	3.2
OCc1cnc(SCc2ccccc2)n1Cc1ccccc1	2.1	-10.3	-1.4	-1.8	3.4
COc1cc(/C=C/CNC[C@H]2O[C@@H](n3cc(C)c(=O)[nH]c3=O)C[C@@H]2O)ccc1O	·	-5.0	6.0	·	·
O=C(Nc1ccccc1OC(F)F)c1oc2ccccc2c1COc1ccccc1	-8.1	4.5	0.0	-1.9	32.0*
Cc1ccc(C(=O)N2CCC(c3c[nH]c4ccccc34)(c3c[nH]c4ccccc34)CC2)cc1	1.3	9.5	·	-0.2	3.3
CS(=O)(=O)c1ccc(C(=O)OCC(=O)NC23CC4CC(CC(C4)C2)C3)cc1[N+](=O)[O-]	44.2	-10.5	-58.3*	4.2	5.3
O=C(COC(=O)CCOc1ccccc1)Nc1ncc(Cl)cc1Cl	-60.0*	-1.2	6.1	2.6	0.3
COc1ccc(NC(=O)CSc2nnc(Cc3cccs3)n2-c2ccc(C)cc2)cc1	3.2	80.8*	53.8	-4.3	0.2
CCOC(=O)c1oc2cc(OC(C)=O)ccc2c(=O)c1-c1ccc(OC)c(OC)c1	-1.3	2.1	24.3	-0.1	1.9
Cc1cc(NC(=S)N(CCCN2CCN(C)CC2)Cc2ccco2)ccc1Cl	-31.5*	-6.9	-10.8	-0.3	8.8
CCCCCCOc1ccc(C(=N)N(CCCC)CCCC)c2ccccc12	·	11.6	·	·	·
COc1ccccc1-c1nc(-c2ccc(C)nc2OC)no1	-31.9*	0.7	-4.9	-1.9	5.6
COc1cc(/C=C2/SC(=NCc3ccccc3)N(Cc3ccccc3)C2=O)ccc1O	6.6	-8.4	-14.4	4.5	4.3
C/C(=N\N=C(N)N)c1cc(Cl)ccc1Cl	-44.6*	-2.5	-6.8	-12.8	11.3
COC(=O)c1oc2ccccc2c1NC(=O)c1ccccc1O	-43.0*	2.3	-8.1	-6.3	13.9

Bioassay records deposited in PubChem by National Center for Advancing Translational Sciences (NCATS).
